Measurements taken from PubChem BioAssay (EPA / NIEHS).
Values joined by “and” are separate entries in the source; they are usually repeats but may differ in a detail not shown here. Equal values may be shown once. Some structures have more than one record in an assay (separate samples or runs), and their calls can disagree. Active and inactive are the calls of the source. The calls were made as follows: active = hit-call score of the fitted dose curve at least 0.9, where 1 is the maximum; inactive = score below 0.9.

How the values were obtained:
[1] = ATG_CRE_CIS: Attagene CIS-FACTORIAL HepG2 Assay for human cAMP Responsive Element (CRE) binding protein 3 (AID 2282926); settings: HepG2 CRE cis-reporter, Attagene multiplexed mRNA; actives raise or lower the signal
In short: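 We dosed HepG2 cells bearing multiple cis-promoter reporter units for 24 h and measured reporter mRNA by RT-PCR with capillary electrophoresis detection. Bidirectional concentration-response fitting used DMSO as negative control.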

[2] = target: CCAAT/enhancer-binding protein beta (Homo sapiens) (UniProt P17676); assay: ATG_C_EBP_CIS: Attagene CIS-FACTORIAL HepG2 Assay for human CCAAT/Enhancer Binding Protein (C/EBP) beta (AID 2282927); settings: HepG2 Attagene cis-factorial transcription factor reporter; actives raise or lower the signal
In short: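 Changes in reporter mRNA, rather than exogenous chimeric receptor activity, reflect native C/EBP signalling in transfected HepG2 cells dosed for 24 h; transcripts are detected by RT-PCR and capillary electrophoresis.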

[3] = ATG_CMV_CIS: Attagene CIS-FACTORIAL HepG2 Assay for human CMV (Internal Marker) (AID 2282928); settings: HepG2 CMV promoter reporter, transcription factor profiling; actives raise or lower the signal;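 also: endpoint acts as a background internal control marker rather than a target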
In short: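 Endogenous transcription factor activity read in HepG2 via transfected cis-promoter reporter units. After 24 h dosing, reporter mRNA measured by RT-PCR/capillary electrophoresis; gain or loss of signal fit relative to DMSO.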

[4] = target: Aryl hydrocarbon receptor (Homo sapiens) (UniProt P35869); assay: ATG_Ahr_CIS: Attagene CIS-FACTORIAL HepG2 Assay for human Aryl Hydrocarbon Receptor (Ahr) (AID 2282930); settings: HepG2 AhR cis-factorial reporter transcription; actives raise or lower the signal
In short: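 HepG2, transient MRTU (cis) transfection, 24 h exposure. RNA → cDNA → PCR → 6-FAM primer extension → HpaI 2 h 37 C → CE. Fit: bidirectional, DMSO baseline.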

[5] = ATG_AP_1_CIS: Attagene CIS-FACTORIAL HepG2 Assay for human Activator Protein 1 (AP-1) (AID 2282931); settings: HepG2 Attagene cis-factorial AP-1 reporter mRNA; actives raise or lower the signal
In short: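 Fluorescence of labelled PCR fragments separated by capillary electrophoresis gives reporter mRNA levels. HepG2 with transfected cis-regulated reporter units, 24 h exposure; DMSO serves as baseline for bidirectional curve fits.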

[6] = ATG_BRE_CIS: Attagene CIS-FACTORIAL HepG2 Assay for human Bone Morphogenetic Protein (BMP) Response Element (BRE) (AID 2282933); settings: HepG2 BMP response element reporter, Attagene transcription factor profiling; actives raise or lower the signal
In short: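 A HepG2 multiplex reporter system measured inducible reporter mRNA 24 h post-dosing. Detection: RT-PCR, 6-FAM primer extension, HpaI digestion, capillary electrophoresis. Activity fitted bidirectionally relative to DMSO.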

[7] = target: Retinoic acid receptor alpha (Homo sapiens) (UniProt P10276); assay: ATG_DR5_RAR_CIS: Attagene CIS-FACTORIAL HepG2 Assay for human Retinoic Acid Receptor Alpha (RARE), DR5 submotif (AID 2282934); settings: HepG2 Attagene cis-factorial RARE DR5 reporter, mRNA; actives raise or lower the signal;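 as to AC50: reporter responds to endogenous RAR alpha beta and gamma in HepG2 not RARA alone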
In short: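 HepG2, transient cis-reporter transfection, 24 h exposure. mRNA readout: RT-PCR, FAM label, HpaI cut, capillary electrophoresis. DMSO baseline, gain/loss fitting.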

[8] = target: Transcription factor E2F1 (Homo sapiens) (UniProt Q01094); assay: ATG_E2F_CIS: Attagene CIS-FACTORIAL HepG2 Assay for human E2F Transcription Factor 1 (AID 2282935); settings: HepG2 Attagene cis-reporter, E2F reporter RNA transcripts; actives raise or lower the signal
In short: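 Total RNA from 24 h-treated, reporter-transfected HepG2 cells undergoes DNase I treatment, oligo(dT) reverse transcription, PCR and 6-FAM primer extension before capillary electrophoresis.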

[9] = ATG_E_Box_CIS: Attagene CIS-FACTORIAL HepG2 Assay for human Enhancer Box (E-box) (AID 2282936); settings: HepG2 E-box cis-reporter transcription, actives raise or lower the signal
In short: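 DMSO served as negative control and baseline for bidirectional fitting. Human hepatoma HepG2 cells, transiently transfected with cis-reporter constructs, were dosed 24 h; reporter mRNA read by RT-PCR and capillary electrophoresis.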

[10] = ATG_M_61_CIS: Attagene CIS-FACTORIAL HepG2 Assay for M61 Transcription Factor (Internal Marker) (AID 2282937); settings: HepG2 Attagene CIS-FACTORIAL M61 internal marker reporter; actives raise or lower the signal
In short: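 This endpoint serves as an internal background control within a multiplexed HepG2 cis-reporter panel. Cells are exposed for 24 h; reporter mRNA is amplified, fluorescently labelled and sized by capillary electrophoresis, with DMSO as negative control.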

[11] = ATG_EGR_CIS: Attagene CIS-FACTORIAL HepG2 Assay for human Early Growth Response 1 (EGR1) (AID 2282938); settings: HepG2 Attagene CIS-FACTORIAL EGR reporter mRNA; actives raise or lower the signal
In short: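 HepG2, transient MRTU transfection (cis promoters), 24 h compound. RNA → RT (oligo-dT) → PCR → 6-FAM labelling → HpaI cut → CE fluorescence. Bidirectional fit, DMSO baseline.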

[12] = ATG_M_19_CIS: Attagene CIS-FACTORIAL HepG2 Assay for M19 Transcription Factor (Internal Marker) (AID 2282939); settings: HepG2 Attagene CIS-FACTORIAL M19 internal marker reporter; actives raise or lower the signal
In short: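 Chemical-treated HepG2 (24 h) with MRTU constructs; reporter transcripts detected by fluorescent RT-PCR fragment analysis on capillary electrophoresis. Internal background marker, DMSO as baseline.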

[13] = ATG_ERE_CIS: Attagene CIS-FACTORIAL HepG2 Assay for Estrogen Response Element (ERE) (AID 2282940); settings: HepG2 ERE cis-reporter, Attagene RNA transcript; actives raise or lower the signal
In short: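 Human liver cells (HepG2) bearing transiently transfected, promoter-regulated reporter units were exposed 24 h. Reporter mRNA induction was detected by capillary electrophoresis of labelled RT-PCR products and fitted bidirectionally to DMSO.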

[14] = ATG_Ets_CIS: Attagene CIS-FACTORIAL HepG2 Assay for human Erythroblast Transformation Specific (ETS) (AID 2282941); settings: HepG2 ETS cis-reporter transcription, actives raise or lower the signal
In short: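 Steps: transfect HepG2 with multiple reporter units; treat compound 24 h; isolate RNA, DNase-treat, reverse-transcribe; PCR-amplify, label with 6-FAM, digest with HpaI; separate by capillary electrophoresis. Activity fitted both directions versus DMSO.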

[15] = target: Hepatocyte nuclear factor 3-beta (Homo sapiens) (UniProt Q9Y261); assay: ATG_FoxA2_CIS: Attagene CIS-FACTORIAL HepG2 Assay for human Forkhead box A2 (FOXA2) (AID 2282942); settings: HepG2 cis-reporter transcription factor activity, 24 h; actives raise or lower the signal
In short: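 Cells: HepG2, transient multiplex reporter transfection. Exposure 24 h. Detection: reporter-specific RT-PCR, fluorescent labelling, restriction digest, capillary electrophoresis. Analysis: bidirectional curve fit, DMSO as negative control.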

[16] = ATG_GATA_CIS: Attagene CIS-FACTORIAL HepG2 Assay for human GATA Binding Protein (AID 2282944); settings: HepG2 GATA cis-element reporter, Attagene multiplex mRNA; actives raise or lower the signal
In short: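 Transfected cis-reporter HepG2 cells were treated with chemicals for 24 hours. Total RNA was then converted to cDNA, amplified with reporter-specific primers and analysed by fluorescent capillary electrophoresis, using DMSO-treated wells as baseline.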

[17] = ATG_GLI_CIS: Attagene CIS-FACTORIAL HepG2 Assay for human Zinc Finger Protein GLI1 (AID 2282945); settings: HepG2, Attagene cis-factorial reporter mRNA, GLI element; actives raise or lower the signal
In short: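 Bidirectional curve fits relative to DMSO, using reporter mRNA levels from RT-PCR plus capillary electrophoresis. Cells were HepG2 transiently carrying cis-regulated reporter constructs, harvested 24 h after dosing.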

[18] = ATG_FoxO_CIS: Attagene CIS-FACTORIAL HepG2 Assay for human Forkhead box O (FoxO) (AID 2282943); settings: HepG2 Attagene cis-reporter, FoxO element, mRNA; actives raise or lower the signal
In short: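 Human hepatoma HepG2 cells carry transiently introduced reporter transcription units controlled by cis promoter elements. Chemical treatment lasted 24 h, and mRNA signal was compared with DMSO.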

[19] = ATG_AP_2_CIS: Attagene CIS-FACTORIAL HepG2 Assay for human Activator Protein 2 (AP-2) (AID 2282932); settings: HepG2 AP-2 cis-reporter, Attagene transcription factor profiling; actives raise or lower the signal
In short: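 Step one: transient transfection of HepG2 with reporter transcription units. Step two: 24 h chemical exposure. Step three: RNA extraction, RT-PCR, labelled fragment analysis by capillary electrophoresis; DMSO serves as baseline.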

[20] = ATG_DR4_LXR_CIS: Attagene CIS-FACTORIAL HepG2 Assay for human Liver X Receptor (LXR), DR4 submotif (AID 2282929); settings: HepG2 Attagene DR4 cis-reporter, mRNA transcription; actives raise or lower the signal
In short: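 Endogenous factor activity at a DR4 cis-element is read as reporter mRNA in transiently transfected HepG2 cells. Exposure lasts 24 h; transcripts are amplified, fluorescently labelled and sized by capillary electrophoresis, with DMSO as baseline.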

Measured: AC50

Chain of Transcription factor E2F1 (Homo sapiens) (Q01094 whole entry, looked up): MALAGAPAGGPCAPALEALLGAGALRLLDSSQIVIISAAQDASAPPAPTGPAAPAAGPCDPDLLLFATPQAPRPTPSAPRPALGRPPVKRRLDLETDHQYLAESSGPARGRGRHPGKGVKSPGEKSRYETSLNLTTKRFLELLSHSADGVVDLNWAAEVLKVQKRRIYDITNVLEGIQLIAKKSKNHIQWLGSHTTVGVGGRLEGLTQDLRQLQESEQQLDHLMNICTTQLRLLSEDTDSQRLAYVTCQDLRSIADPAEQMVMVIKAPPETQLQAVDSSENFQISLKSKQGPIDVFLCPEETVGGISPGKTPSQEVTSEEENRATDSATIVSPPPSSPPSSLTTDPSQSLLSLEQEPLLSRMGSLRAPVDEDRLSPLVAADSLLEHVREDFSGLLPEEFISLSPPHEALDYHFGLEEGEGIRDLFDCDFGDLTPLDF
Chain of CCAAT/enhancer-binding protein beta (Homo sapiens) (P17676 whole entry, looked up): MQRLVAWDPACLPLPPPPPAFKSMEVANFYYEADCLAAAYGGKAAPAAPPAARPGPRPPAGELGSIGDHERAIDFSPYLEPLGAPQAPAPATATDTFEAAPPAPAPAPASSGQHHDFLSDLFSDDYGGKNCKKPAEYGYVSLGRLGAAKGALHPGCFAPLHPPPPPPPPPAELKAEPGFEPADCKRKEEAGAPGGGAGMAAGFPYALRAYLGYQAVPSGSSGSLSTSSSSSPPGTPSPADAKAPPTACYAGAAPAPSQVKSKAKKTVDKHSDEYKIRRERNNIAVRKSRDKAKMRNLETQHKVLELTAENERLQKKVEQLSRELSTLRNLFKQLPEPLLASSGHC
Chain of Hepatocyte nuclear factor 3-beta (Homo sapiens) (Q9Y261 whole entry, looked up): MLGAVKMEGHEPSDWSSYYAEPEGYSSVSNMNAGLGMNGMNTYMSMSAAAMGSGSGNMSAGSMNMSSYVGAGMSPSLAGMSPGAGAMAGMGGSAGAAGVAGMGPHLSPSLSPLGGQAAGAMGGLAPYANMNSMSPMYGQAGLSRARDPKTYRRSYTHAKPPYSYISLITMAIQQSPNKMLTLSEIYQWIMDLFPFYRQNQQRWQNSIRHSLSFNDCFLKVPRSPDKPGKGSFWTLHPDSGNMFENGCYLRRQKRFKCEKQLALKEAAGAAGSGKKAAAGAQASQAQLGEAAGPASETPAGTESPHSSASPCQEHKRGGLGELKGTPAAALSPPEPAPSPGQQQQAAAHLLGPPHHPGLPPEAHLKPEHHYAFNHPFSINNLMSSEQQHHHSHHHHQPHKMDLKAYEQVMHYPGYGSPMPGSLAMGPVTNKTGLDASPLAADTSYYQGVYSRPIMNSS
Chain of Aryl hydrocarbon receptor (Homo sapiens) (P35869 whole entry, looked up): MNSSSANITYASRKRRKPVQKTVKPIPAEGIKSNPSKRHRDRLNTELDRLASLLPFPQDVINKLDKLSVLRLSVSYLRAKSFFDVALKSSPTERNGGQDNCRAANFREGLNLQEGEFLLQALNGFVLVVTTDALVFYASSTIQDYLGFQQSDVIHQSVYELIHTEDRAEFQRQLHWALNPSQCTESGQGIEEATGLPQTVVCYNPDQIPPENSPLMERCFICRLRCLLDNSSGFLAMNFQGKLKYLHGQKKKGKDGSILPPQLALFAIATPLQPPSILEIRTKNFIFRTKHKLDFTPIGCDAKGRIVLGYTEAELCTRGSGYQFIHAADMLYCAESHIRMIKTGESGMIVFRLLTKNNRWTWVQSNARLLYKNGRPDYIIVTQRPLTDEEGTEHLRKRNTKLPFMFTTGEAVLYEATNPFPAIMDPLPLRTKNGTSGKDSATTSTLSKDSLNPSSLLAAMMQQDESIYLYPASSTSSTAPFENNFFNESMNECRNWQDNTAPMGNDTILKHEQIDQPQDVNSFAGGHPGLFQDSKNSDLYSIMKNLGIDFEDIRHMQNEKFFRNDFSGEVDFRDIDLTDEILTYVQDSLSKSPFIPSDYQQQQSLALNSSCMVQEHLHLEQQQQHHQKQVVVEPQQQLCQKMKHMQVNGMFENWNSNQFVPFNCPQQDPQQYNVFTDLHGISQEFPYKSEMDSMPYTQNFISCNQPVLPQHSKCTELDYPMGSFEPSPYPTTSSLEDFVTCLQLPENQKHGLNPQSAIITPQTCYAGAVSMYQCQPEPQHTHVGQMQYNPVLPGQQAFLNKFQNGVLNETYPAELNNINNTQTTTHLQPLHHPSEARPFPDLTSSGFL
Chain of Retinoic acid receptor alpha (Homo sapiens) (P10276 whole entry, looked up): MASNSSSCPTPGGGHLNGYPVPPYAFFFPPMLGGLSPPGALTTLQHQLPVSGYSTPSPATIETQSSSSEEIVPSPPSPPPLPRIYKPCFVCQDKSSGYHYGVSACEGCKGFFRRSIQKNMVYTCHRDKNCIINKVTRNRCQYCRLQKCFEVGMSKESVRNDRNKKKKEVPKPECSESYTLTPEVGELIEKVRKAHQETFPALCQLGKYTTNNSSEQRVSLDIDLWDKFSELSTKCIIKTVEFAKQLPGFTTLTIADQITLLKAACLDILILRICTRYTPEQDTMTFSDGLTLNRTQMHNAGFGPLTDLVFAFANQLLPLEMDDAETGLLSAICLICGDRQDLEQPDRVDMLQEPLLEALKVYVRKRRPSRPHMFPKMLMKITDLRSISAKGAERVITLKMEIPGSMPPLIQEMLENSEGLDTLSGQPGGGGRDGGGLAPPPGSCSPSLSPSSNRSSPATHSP

OCCO
inactive: [1] | [2] | [3] | [4] | [5] | [6] | [7] | [8] | [9] | [10] | [11] | [12] | [13] | [14] | [15] | [16] | [17]

CC(C)(C)c1cc(/C=C2\SC(N)=NC2=O)cc(C(C)(C)C)c1O
inactive: [2] | [4] | [6] | [7] | [8] | [9] | [10] | [12] | [13] | [14] | [15] | [18] | [16] | [17]
active: [1] 18.9 µM | [3] 4.67 µM | [5] 20.2 µM | [11] 8.13 µM

COc1cc(C(=O)NC2CCN(C)CC2)ccc1Nc1ncc2c(n1)N(C1CCCC1)CC(F)(F)C(=O)N2C
inactive: [3] | [4] | [6] | [8] | [9] | [10] | [12] | [13] | [15] | [17]
active: [1] 0.933 µM | [2] 0.472 µM | [5] 5.06 µM | [7] 0.51 µM | [11] 2.26 µM | [14] 1.55 µM | [18] 3.63 µM

CCCCCc1ccc(N)cc1
active: [4] 65.5 µM | [5] 25.9 µM | [9] 5.55 µM and 4.89 µM | [13] 15.1 µM [middle of 4 runs]
inactive: [1] | [2] | [3] | [4] | [5] | [19] | [6] | [7] | [8] | [9] | [10] | [11] | [12] | [14] | [15] | [18] | [17]

Oc1ccccc1
inactive: [1] | [2] | [3] | [4] | [5] | [19] | [6] | [7] | [8] | [9] | [10] | [11] | [12] | [14] | [15] | [18] | [17]

CC(O)CC(C)(C)O (stereo not drawn)
inactive: [1] | [2] | [3] | [20] | [4] | [5] | [6] | [7] | [8] | [9] | [10] | [11] | [12] | [14] | [15] | [17]

CCN(CC)C(=O)c1cc(S(=O)(=O)Cc2ccccc2)c(N2CCC(c3ccccc3)CC2)cc1N(CC)CCN(C)C
inactive: [1] | [2] | [3] | [4] | [5] | [6] | [7] | [8] | [9] | [10] | [11] | [12] | [13] | [14] | [15] | [18] | [17]
